Screen size: about 5,500 compounds; about 2,000 (36%) were called active. Not shown: some 18% with an inconclusive outcome. Cut-off read from the data, not from the text of the source: active = normalized growth mostly below about 0.91 (no sharp cut-off); inconclusive = no clear call, values can overlap the other calls; inactive = mostly above about 0.92. The list shows a part of the results.
Experiment: chemical genetic growth profiling, strain panel (AID 1159580);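 note: tested at 20 µM; growth read once vehicle control cultures reached saturation at 30 °C; 1 = growth at the plate median or of vehicle wells; lower values mean less growth of the strain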
Details: S. cerevisiae deletion strains, growth OD
[1] = locus YDL101C, strain DUN1, hits give low values
[2] = locus YHR030C, strain SLT2, hits give low values

Measured: normalized growth

CC(C)(O)C#Cc1ccc(/C=N\O)cc1
inactive: locus YAL013W, strain DEP1, hits give low values 1.01 | locus YBR229C, strain ROT2, hits give low values 0.996 | [1] 0.99 | locus YDL134C, strain PPH21, hits give low values 0.981 | locus YDR150W, strain NUM1, hits give low values 0.938 | locus YEL061C, strain CIN8, hits give low values 0.984 | locus YGR078C, strain PAC10, hits give low values 1.03 | [2] 1 | locus YHR087W, strain rtc3, hits give low values 0.988 | locus YJR043C, strain POL32, hits give low values 1.02 | locus YJR075W, strain HOC1, hits give low values 0.992 | locus YKL190W, strain CNB1, hits give low values 1 | locus YLR039C, strain RIC1, hits give low values 0.991 | locus YLR058C, strain SHM2 (second series), hits give low values 1.01 | locus YLR085C, strain ARP6, hits give low values 0.939 | locus YLR262C, strain YPT6, hits give low values 0.968 | locus YML094W, strain GIM5, hits give low values 0.975 | locus YMR219W, strain ESC1, hits give low values 0.987 | locus YMR263W, strain SAP30, hits give low values 0.962 | locus YNL128W, strain TEP1, hits give low values 0.998 | locus YNL153C, strain GIM3, hits give low values 1 | locus YNL298W, strain CLA4 (second series), hits give low values 0.977 | locus YNL322C, strain KRE1, hits give low values 0.992 | locus YNR030W, strain Alg12, hits give low values 1 | locus YPL055C, strain LGE1, hits give low values 0.936 | locus YPL241C, strain CIN2, hits give low values 0.959 | locus YPR135W, strain CTF4, hits give low values 0.994

CC(C)(O)C#Cc1ccc(/C=N\Nc2ccccc2)cc1
inactive: locus YAR019C, strain CDC15, hits give low values 0.966 | locus YBL105C, strain PKC1, hits give low values 0.963 | locus YBR135W, strain CKS1, hits give low values 0.952 | locus YBR136W, strain MEC1, hits give low values 0.954 | locus YBR160W, strain CDC28, hits give low values 0.954 | locus YDL017W, strain CDC7, hits give low values 0.961 | locus YDL028C, strain MPS1, hits give low values 0.952 | [1] 0.954 | locus YDL108W, strain KIN28, hits give low values 0.965 | locus YDL132W, strain cdc53, hits give low values 0.949 | locus YDL214C, strain PRR2, hits give low values 0.822 | locus YDR052C, strain DBF4, hits give low values 0.955 | locus YDR054C, strain cdc34, hits give low values 0.957 | locus YDR226W, strain ADK1, hits give low values 0.968 | locus YDR477W, strain SNF1, hits give low values 0.767 | locus YER133W, strain GLC7, hits give low values 0.799 | locus YFL009W, strain cdc4, hits give low values 0.948 | locus YFL029C, strain CAK1, hits give low values 0.957 | locus YFR003C, strain YPI1, hits give low values 0.957 | locus YFR028C, strain CDC14, hits give low values 0.965 | locus YGR040W, strain KSS1, hits give low values 0.784 | locus YGR052W, strain FMP48, hits give low values 0.716 | locus YHR079C, strain IRE1, hits give low values 0.585 | locus YHR082C, strain KSP1, hits give low values 0.795 | locus YHR205W, strain SCH9, hits give low values 0.88 | locus YIL147C, strain SLN1, hits give low values 0.954 | locus YJL128C, strain PBS2, hits give low values 0.995 | locus YJR016C, strain ILV3, hits give low values 0.948 | locus YJR066W, strain TOR1, hits give low values 0.644 | locus YKL101W, strain HSL1, hits give low values 0.78 | locus YKL193C, strain SDS22, hits give low values 0.954 | locus YKL203C, strain TOR2, hits give low values 0.831 | locus YLR133W, strain CKI1, hits give low values 0.798 | locus YMR001C, strain CDC5, hits give low values 0.96 | locus YMR205C, strain PFK2 (second series), hits give low values 0.872 | locus YMR277W, strain FCP1, hits give low values 0.963 | locus YNL006W, strain LST8, hits give low values 0.954 | locus YNL020C, strain ARK1, hits give low values 0.811 | locus YNL161W, strain CBK1, hits give low values 0.954 | locus YNL183C, strain NPR1, hits give low values 0.735 | locus YNL207W, strain RIO2, hits give low values 0.958 | locus YNL222W, strain SSU72, hits give low values 0.953 | locus YOL078W, strain AVO1, hits give low values 0.952 | locus YOR119C, strain RIO1, hits give low values 0.799 | locus YOR329C, strain SCD5, hits give low values 0.955 | locus YPL031C, strain PHO85, hits give low values 0.686 | locus YPL209C, strain IPL1, hits give low values 0.959 | locus YPR025C, strain CCL1, hits give low values 0.948 | locus YPR106W, strain ISR1, hits give low values 0.974 | locus YPR111W, strain DBF20, hits give low values 0.968 | strain NNK1, hits give low values 0.979 | strain TSCII, hits give low values 0.951
active: locus YER123W, strain YCK3, hits give low values 0.569 | locus YFR019W, strain FAB1, hits give low values 0.589 | locus YGR092W, strain DBF2, hits give low values 0.13 | [2] 0.507 | locus YJL095W, strain BCK1, hits give low values 0.497 | locus YJR066W, strain TOR1 (second series), hits give low values 0.557 | locus YKL048C, strain ELM1, hits give low values 0.756 | locus YLR113W, strain HOG1, hits give low values 0.718 | locus YML070W, strain DAK1, hits give low values 0.556 | locus YNL307C, strain MCK1 (second series), hits give low values 0.41 | locus YOL136C, strain PFK27, hits give low values 0.614 | locus YOR061W, strain CKA2, hits give low values 0.366 | locus YOR231W, strain MKK1, hits give low values 0.551 | locus YPL153C, strain RAD53, hits give low values 0.565 | locus YPL204W, strain HRR25, hits give low values 0.602 | locus YPL256C, strain CLN2, hits give low values 0.766

Source: PubChem BioAssay AID1159580 (chemical genetic matrix, 2015)
